The list is not random: actives were taken first. Their share in the collection is about 1.8%.
GSTO1 counter = GSTO1 inhibition, counter-screen for RBBP9 inhibitors | recombinant GSTO1, activity-based probe fluorescence polarization | actives 1.1% (n = 300,000) | inhibition, % at 5.96 µM;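 active = inhibition above the campaign mean inhibition plus 3 SD, cut at about 35% in these data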;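 note: 0% = GSTO1-1 with DMSO and 100% = wells lacking GSTO1-1 enzyme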
Target sequence (P78417 whole entry, looked up): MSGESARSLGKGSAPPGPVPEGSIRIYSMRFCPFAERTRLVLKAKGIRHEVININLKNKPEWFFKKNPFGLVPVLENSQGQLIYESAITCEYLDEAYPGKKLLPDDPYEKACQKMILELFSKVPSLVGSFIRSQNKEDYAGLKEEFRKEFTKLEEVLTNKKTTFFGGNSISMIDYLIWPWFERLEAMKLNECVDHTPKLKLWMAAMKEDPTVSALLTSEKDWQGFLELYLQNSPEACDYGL
PME-1 inh = PME-1 (human) inhibition. Q9Y570. recombinant PME-1, FP-Rh probe fluorescence polarization. inhibition, % at 5.9 µM. actives 0.53% (n = 320,000). AID 2130;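 active = inhibition above the campaign mean of all compounds plus 3 SD, cut at about 26% in these data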;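 note: competitive labeling of PME-1 active site by serine hydrolase directed probe; 0% = PME-1 with DMSO and 100% = wells lacking PME-1 enzyme; inhibitors block probe labeling so polarization falls and inhibition rises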
LYPLA1 inh = counter-screen for PME1 inhibitors: inhibitors of human LYPLA1; inhibition, % at 5.9 µM; AID 2174; O75608; actives 0.16% (n = 320,000); recombinant LYPLA1, FP-Rh probe fluorescence polarization;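 active = inhibition above the mean of all tested compounds plus 3 SD, set per campaign, cut at about 14% in these data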;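 note: inhibitors block serine hydrolase probe labeling of LYPLA1 so polarization falls; 0% = enzyme with DMSO and 100% = wells lacking LYPLA1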
Target sequence (O75608 whole entry, looked up): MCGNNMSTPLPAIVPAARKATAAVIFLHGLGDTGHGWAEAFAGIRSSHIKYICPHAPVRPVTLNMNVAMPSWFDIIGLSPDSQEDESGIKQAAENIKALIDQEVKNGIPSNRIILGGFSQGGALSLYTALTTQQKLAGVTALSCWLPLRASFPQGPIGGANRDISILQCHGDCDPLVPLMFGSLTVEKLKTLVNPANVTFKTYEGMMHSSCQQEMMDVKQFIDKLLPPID
LYPLA2 counter = LYPLA2 (human) inhibition in PME1 counter-screen; inhibition, % at 5.9 µM; O95372; AID 2177; recombinant LYPLA2, FP-Rh probe fluorescence polarization; actives 0.38% (n = 320,000);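 active = inhibition above the screen-wide mean plus 3 SD, limit set per campaign, cut at about 26% in these data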;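 note: 0% = LYPLA2 with DMSO and 100% = wells lacking LYPLA2 enzyme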
Target sequence (O95372 whole entry, looked up): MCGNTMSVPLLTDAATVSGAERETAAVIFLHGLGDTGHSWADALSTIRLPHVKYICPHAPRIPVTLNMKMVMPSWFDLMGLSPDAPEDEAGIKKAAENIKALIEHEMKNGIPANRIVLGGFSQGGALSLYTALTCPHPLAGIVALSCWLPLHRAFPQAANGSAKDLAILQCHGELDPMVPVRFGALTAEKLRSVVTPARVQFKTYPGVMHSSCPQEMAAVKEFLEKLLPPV
Fam108B counter = Fam108B inhibition, counter-screen for RBBP9 inhibitors; actives 0.33% (n = 300,000); recombinant Fam108B, FP-Rh probe fluorescence polarization; inhibition, % at 9.51 µM;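 active = inhibition above the screen mean inhibition plus 3 SD, computed separately per campaign, cut at about 18% in these data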;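 note: inhibitors lower polarization as less probe binds the enzyme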
PAD4 FP inh = inhibitors of human PAD4; Q9UM07; actives 0.41% (n = 330,000); inhibition, % at 6.36 µM; recombinant PAD4, RCA probe fluorescence polarization;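 active = percent inhibition above a cutoff equal to the mean of all tested compounds plus 3 SD, cut at about 15% in these data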;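 note: 0% = PAD4 with RCA probe and DMSO and 100% = probe without PAD4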
Fam108b confirm = confirmation of mouse Fam108b serine hydrolase inhibitors | shares compounds with Fam108B counter | recombinant Fam108b, FP-Rh probe fluorescence polarization | inhibition, % at 9.51 µM | actives 44% (n = 930) | AID 1978;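 active = inhibition above a limit from the primary screen, the mean over all compounds plus 3 SD, cut at about 19% in these data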;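 note: 0% = median of active Fam108b wells and 100% = catalytically dead S170A mutant; inhibitors free the probe so polarization falls as inhibition rises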
Fam108b ABPP HTS = mouse ABHD17B inhibition; shares compounds with Fam108B counter; recombinant Fam108b, gel-based ABPP, fluorophosphonate probe; inhibition, % at 20 µM; actives 44% (n = 260); in the data active = inhibition above about 40%
* hit, by the source's call; . = no result given.

SMILES | GSTO1 counter | PME-1 inh | LYPLA1 inh | LYPLA2 counter | Fam108B counter | PAD4 FP inh | Fam108b confirm | others
Cc1cccc(NC(=O)[C@@H]2CCCN2S(=O)(=O)c2ccc(Cl)cc2)c1 | . | . | . | . | . | 2 | .
Cc1c(O)ccc(C(Cc2ccc3ccccc3n2)=NO)c1O | . | . | . | . | . | . | . | Fam108b ABPP HTS=0
Oc1cccc(Nc2nc(O)c(/C=C3\C=Nc4ccccc43)s2)c1 | -109 | 28* | -19 | -21 | 44* | -22 | 16
COc1cc(/C=N/Nc2nc(-c3ccc(S(=O)(=O)N(C)C)cc3)cs2)ccc1O | 12 | 28* | -7 | -1 | 21* | -5 | 9
COc1ccc(/C=C2\SC(=S)N(CC(=O)OCC(=O)Nc3cc(Cl)cc(Cl)c3)C2=O)cc1 | -2 | 2 | -5 | -3 | 27* | 5 | 78* | Fam108b ABPP HTS=85*
COC(=O)[C@@]1(C)[C@H]2C(=O)N(C)C(=O)[C@H]2[C@H]2CN(C)C(=NC3CCCCC3)N21 | . | . | . | . | . | 6 | .
O=C(CSc1nnc(NC2CCCCC2)s1)Nc1ccc2c(c1)C(=O)c1ccccc1C2=O | 10 | 9 | -6 | 1 | 42* | 3 | 3
Cc1ccc(-c2noc(C3CCCN(S(=O)(=O)c4ccc5ccccc5c4)C3)n2)o1 (stereo unspecified) | 2 | -6 | -5 | -8 | -4 | -2 | .
COc1ccc(-c2csc(NC(=O)c3ccccc3NS(=O)(=O)c3ccc(C)cc3)n2)cc1 | -22 | 21 | -6 | 13 | 36* | -6 | 12
CCCCOc1[nH]c2nc(-c3ccco3)n(Cc3ccco3)c(=N)c2c1C#N | -160 | 14 | -1 | 4 | 20* | 9 | 13
CC(=O)Nc1ccc(S(=O)(=O)N(C)CC(=O)NNc2c(F)c(F)cc(F)c2F)cc1 | . | . | . | . | . | 4 | .
Cc1ccc(N)cc1O | . | -3 | 3 | -2 | . | -12 | .
COc1ccc(/C=N/NC(=O)c2cccc([N+](=O)[O-])c2)cc1OS(=O)(=O)c1ccccc1 | 1 | 2 | 2 | -3 | 31* | 3 | 26*
O=[N+]([O-])c1ccccc1/C=C/C=N/Nc1ccc(S(=O)(=O)Nc2ccc(Cl)cc2)cc1[N+](=O)[O-] | 1 | 40* | -10 | 12 | 60* | -2 | 12
COc1ccccc1N1CCN(C(=O)c2cc3c(s2)CCC3)CC1 | 26 | 2 | -3 | 0 | 0 | -1 | .
CCCCCCCCN1[C@@H](CC(=O)O)c2cc(C(F)(F)F)ccc2S1(=O)=O | 2 | 7 | 3 | 2 | 2 | 1 | .
O=C(O)c1cc([N+](=O)[O-])ccc1Nc1ccccc1 | 3 | 2 | -1 | 14 | 1 | 0 | .
O=C(Nc1ccccc1)c1nc[nH]c1C(=O)NCCN(CCNC(=O)c1[nH]cnc1C(=O)Nc1ccccc1)CCNC(=O)c1[nH]cnc1C(=O)Nc1ccccc1 | . | . | . | . | . | 1 | .
O=C(COC(=O)/C=C/c1cccs1)Nc1nc(-c2cccc(Br)c2)cs1 | -12 | 44* | -3 | 14 | 21* | -5 | 5
O=C1CN(C(=S)NC(=O)c2ccccc2[N+](=O)[O-])CCN1 | 1 | -4 | 1 | 2 | 0 | 3 | .
Cc1nn(-c2ccc(Br)cc2)c(=O)c2ccccc12 | 34 | 93* | 2 | 8 | 88* | -5 | -12
COc1ccc([N+](=O)[O-])cc1NC(=O)C1C2C=CC(C2)C1C(=O)O (stereo unspecified) | 21 | -3 | -1 | 2 | 19* | -3 | 2
NS(=O)(=O)c1ccc(NC(=O)COC(=O)c2ccc(S(=O)(=O)N3CCOCC3)cc2)cc1 | . | . | . | . | . | -3 | .
C/C(=N\OCc1nc2ccccc2c(=O)n1/N=C/c1cc([N+](=O)[O-])ccc1O)c1ccccc1 | -3 | 0 | -13 | -18 | 19* | -5 | -10
COc1ccc(-c2cc(-c3ccc(OC)c(OC)c3)n[nH]2)c(O)c1 | -20 | 11 | -9 | -1 | 20* | 0 | 6
SMILES | GSTO1 counter | PME-1 inh | LYPLA1 inh | LYPLA2 counter | Fam108B counter | PAD4 FP inh | Fam108b confirm | others
COc1ccc(/C=N/NC(=O)c2ccc(O)cc2)cc1CN1CCCc2ccccc21 | -20 | 27* | -2 | -4 | 27* | 2 | 33*
NNc1nc2c(-c3ccc(Cl)cc3)nnn2c2ccccc12 | -6 | -16 | -11 | -10 | 55* | -6 | 65* | Fam108b ABPP HTS=0
O=C(O)c1ccccc1SCCS(=O)(=O)c1ccc(Cl)cc1Cl | 13 | -9 | 2 | 1 | -5 | 1 | .
CCCOc1ccccc1/C=C(\C#N)C(=O)Nc1cccc(C)n1 | 7 | -2 | 0 | 0 | 12 | -1 | .
CCOc1ccc(-c2nnc(NC(=O)Cc3cc(OC)c(OC)c(OC)c3)o2)cc1 | 4 | 2 | -1 | 11 | 14 | 7 | .
Oc1ccccc1C1Nc2cccc3cccc(c23)N1 | 19 | 46* | -12 | 2 | 60* | -6 | 31* | Fam108b ABPP HTS=85*
Cc1nn(-c2ccccc2)c2c1C(c1cccs1)C(C#N)=C(N)O2 (stereo unspecified) | 16 | 2 | -4 | -2 | 0 | 6 | .
O=C(CCCN1C(=O)/C(=C\c2ccco2)SC1=S)Nc1ccc(O)cc1C(=O)O | 23 | -43 | -2 | -4 | 20* | -20 | 12
CCOCc1cnc(C)nc1NCC(=O)c1c(C)[nH]c2ccccc12 | 8 | -2 | 3 | -2 | 57* | 2 | 5
COc1cccc(-c2cc(C(=O)Nc3cnn(Cc4ccccc4C)c3)no2)c1 | -3 | 0 | -6 | 4 | 1 | 1 | .
Clc1ccc(C2Nc3cccc4cccc(c34)N2)cc1Cl | 24 | 15 | -5 | -5 | 24* | -4 | 21*
O=[N+]([O-])c1cc(/C=N\Nc2nc(-c3ccccc3)cs2)ccc1O | 63* | 23 | 1 | 2 | 25* | -1 | 25*
NC(=O)c1ccsc1NC(=O)CCS(=O)(=O)c1ccc(F)cc1 | 10 | 4 | -1 | 7 | -1 | -3 | .
O=C(N/N=C/c1c[nH]c2ccccc12)c1cc(Cl)ccc1O | -8 | -5 | -4 | -5 | 3 | 5 | .
COc1ccccc1CC(=O)NNS(=O)(=O)c1ccc([N+](=O)[O-])cc1 | 7 | -4 | 2 | -3 | 21* | -6 | -13
COc1ccc(NC(=O)c2noc(C(C)C)c2[N+](=O)[O-])cc1 | 33 | -4 | -4 | -1 | -3 | -5 | .
Fc1ccc(/C=C\c2nccc3c2[nH]c2ccccc23)cc1 | -10 | -33 | -10 | -12 | 19* | -4 | 1
Cc1c(Br)c(O)c(Br)c2sc(=O)oc12 | 74* | 18 | -6 | 0 | 29* | -1 | 1
O=Cc1ccccc1-n1cccn1 | 1 | -6 | 0 | -2 | 2 | -9 | .
